Source: PubChem
FBA Mtb inh: Mtb FBA enzyme inhibitors, primary screen, biochemical, fluorescence, strain H37Rv; Fructose-bisphosphate aldolase (Mycobacterium tuberculosis (strain ATCC 25618 / H37Rv)), …; 360,000 tested, 2.3% active; AID 588726, 2011; purified M. tuberculosis FBA, fluorescence read-out; inhibition, % at 1 µM; in the data active = inhibition above about 27%;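 note: 0% = vehicle and 100% = reference inhibitor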
Target sequence (P9WQA3 whole entry, looked up): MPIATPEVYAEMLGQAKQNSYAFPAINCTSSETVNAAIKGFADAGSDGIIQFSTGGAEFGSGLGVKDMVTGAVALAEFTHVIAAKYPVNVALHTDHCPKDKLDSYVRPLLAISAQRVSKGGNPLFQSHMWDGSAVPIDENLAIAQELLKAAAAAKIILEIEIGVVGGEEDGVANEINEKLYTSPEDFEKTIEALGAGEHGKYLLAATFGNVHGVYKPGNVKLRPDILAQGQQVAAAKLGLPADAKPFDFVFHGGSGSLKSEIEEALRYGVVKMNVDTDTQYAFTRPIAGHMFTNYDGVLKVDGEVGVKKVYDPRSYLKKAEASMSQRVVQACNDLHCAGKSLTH
GDH-TPI counter: GDH-TPI coupling enzyme inhibitors, primary screen, artefact control for M. tuberculosis FBA inhibitor project, biochemical, absorbance, full deck; GDH-TPI coupled enzyme counterscreen, NADH absorbance; inhibition, % at 4.8 µM; 360,000 tested, 1.2% active; in the data active = inhibition above about 30%;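 note: 0% = DMSO wells and 100% = wells lacking the enzyme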
3CLpro inhibitor: SARS-CoV 3CLpro protease inhibitors, primary screen, biochemical, quenched FRET | AID 1706, 2009 | inhibition, % at 6 µM | recombinant SARS-CoV 3CLpro, quenched FRET peptide cleavage | 290,000 tested, 0.14% active; in the data active = inhibition above about 12%
Mtb BioA inh: M. tuberculosis BioA enzyme inhibitors, primary screen, biochemical, plate reader, single point, HTS | purified M. tuberculosis BioA enzyme | AID 602481, 2012 | inhibition, % at 9.99 µM | 360,000 tested, 0.096% active; in the data active = inhibition above about 40%
FadD28 FP inh: inhibitors of FadD28 bisubstrate probe binding, primary screen, biochemical, fluorescence polarization, single point; 360,000 tested, 0.22% active; AID 588549, 2011; inhibition, % at 12.5 µM; Mycobacterium tuberculosis FadD28 fatty-acid-AMP ligase; in the data active = inhibition above about 8.5%, passing the limit was not always enough
The depositor's hits bear a star; . = no result given; + = active, no number. Shown are actives, neighbours in structure and some others; about 3.1% of the full set was active somewhere.

SMILES	FBA Mtb inh	GDH-TPI counter	3CLpro inhibitor	Mtb BioA inh	FadD28 FP inh
C[C@H]1CN([C@@H](C)CO)C(=O)Cc2cc(NC(=O)Cn3cnnn3)ccc2O[C@@H]1CN(C)Cc1ccc(Cl)c(Cl)c1	.	.	.	8	.
CC1Cc2cc(/C=C3/SC(=S)NC3=O)ccc2O1 (stereo not given)	-8	37*	-2	0	0
O=C(O)CC(NNC(=O)c1ccccc1)C(=O)Nc1ccc([N+](=O)[O-])cc1 (stereo not given)	6	31*	-3	-7	1
N/C(=N\NC(=O)c1cccs1)c1cc2ccccc2oc1=O	3	42*	-3	5	-1
O=C(NCc1ccccc1)[C@H]1[C@H](CO)[C@H]2Cn3c(cccc3=O)[C@@H]1N2C(=O)CC1CC1	.	.	.	-1	.
C[C@H](CO)N1C[C@H](C)[C@@H](CN(C)C(=O)CC2CC2)Oc2ncc(C#C[C@@H](C)O)cc2C1=O	.	.	.	0	.
Cc1ccccc1-n1c2nc(=O)n(C)c(=O)c-2cc2ccccc21	131*	21	1	1	-3
CN(C(=O)CSC1=NCCS1)c1ccccc1	-1	2	2	1	0
NC1=NC(=O)/C(=C\c2cccs2)S1	-9	48*	3	0	-3
Cc1ccccc1CC1(CO)CCCN(C(=O)c2ccccc2Cl)C1 (stereo not given)	-1	9	-3	.	-1
COc1ccc(C=CC(=O)c2ccc3cc(OC)c(OC)cc3c2)cc1OC	-4	31*	.	0	-10
O=C(Nc1nc2nccc(-c3ccccc3)n2n1)C(Cl)(Cl)Cl	173*	21	3	.	0
CN1C(=O)c2cc(NC(=O)C3CC3)ccc2OC[C@@H]2O[C@@H](CC(=O)NC3CCC3)CC[C@H]21	.	.	.	-6	.
Cc1cc2[nH]c(=O)c(=O)[nH]c2cc1S(=O)(=O)N1CCC(C)CC1	6	6	0	0	-1
Cc1ccc(C)n1-c1nccc(-c2cccs2)n1	161*	-5	5	2	1
CCOC(=O)c1cc2nc(-c3ccccc3)cc(C)n2n1	8	7	-4	0	0
CCOc1cc(/C=N/NC(=O)c2cc(-c3cccc(OC)c3)nc3ccccc23)ccc1O	0	37*	.	1	-2
COc1cccc(S(=O)(=O)N(C)C[C@H]2Oc3ncc(-c4cccc(C(=O)N(C)C)c4)cc3C(=O)N([C@@H](C)CO)C[C@@H]2C)c1	.	.	.	-1	.
Cc1c(OC(C)C(=O)O)ccc2c3c(c(=O)oc12)CCCC3 (stereo not given)	173*	3	0	1	-4
COc1ccc(C2Nc3ccccc3C(=O)N2NC(=O)c2ccccc2)cc1OC (stereo not given)	7	2	0	2	0
O=C(N/N=C\C=C\c1ccc2c(c1)OCO2)c1cccnc1	1	54*	2	14	-1
CC(C)n1c(O)c(N=Nc2ccc(Cl)c(C(=O)O)c2)c2ccccc21	-18	12	6	-1	11*
O=C(CC1(O)C(=O)Nc2ccccc21)c1ccc(-n2cnnn2)cc1 (stereo not given)	2	4	8	0	-2
Cc1ccc(-c2cnc(-c3ccncc3)o2)cc1	+	19	-3	-3	-3
CC(C)c1nc(NCCO)c(C#N)c2c1CCCC2	16	39*	3	3	-2
SMILES	FBA Mtb inh	GDH-TPI counter	3CLpro inhibitor	Mtb BioA inh	FadD28 FP inh
Cc1ccsc1/C=N/NC(=O)c1nnn(-c2nonc2N)c1-c1ccc2c(c1)OCO2	-4	32*	6	-1	0
CN(C)c1ccc(/C=N/NC(=O)CNC(=O)/C=C/c2ccco2)cc1	6	40*	4	-4	-2
Cc1cccc(C)c1Nc1nnc(SCC(=O)Nc2ncc(C(F)(F)F)cc2Cl)s1	-1	8	6	-2	-2
Cc1nc2ccccn2c1C(=O)N/N=C/c1ccc(CNC(=O)C(=O)Nc2ccccc2)o1	0	38*	-2	.	-1
O=C(COc1ccc(/C=N/NC(=O)c2ccccc2O)cc1)Nc1ccc([N+](=O)[O-])cc1	0	38*	-5	-1	-6
O=C(Nc1cccc(-c2nc3ccccc3s2)c1)c1ccc2c(c1)OCO2	1	14	-1	0	-3
CCOC(=O)N1CCN(C(=O)c2ccc3c(c2)N(CC)CCS3)CC1	3	10	5	1	-3
